Only a selection was taken, and the strongest signals are over-represented in it overall.
Legend:
Experiment in all cases: glycan array binding signal (z-score within array); higher = stronger binding
Details in all cases: glycan notation: IUPAC condensed, linker removed
[1] = molecular target: Fuc(a1-2)Gal(b1-3)GlcNAc(b1-3)Gal(b1-4)Glc
Method in brief: (§1)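 Glycan array data came from 3228 arrays in the Consortium for Functional Glycomics database, and only arrays with an available protein sequence were kept. Glycan names were put into IUPAC-condensed notation, and columns mapping to the same glycan were averaged. The binding signal is a within-array Z-score, averaged across arrays of one protein sequence run at different concentrations or buffers and across linkers. A negative Z-score can be read as non-binding.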

[2] = molecular target: Fuc(a1-2)Gal(b1-4)GlcNAc(b1-3)Gal(b1-4)GlcNAc(b1-3)Gal(b1-4)GlcNAc
Method in brief: as §1

[3] = molecular target: Fuc(a1-2)Gal(b1-4)GlcNAc6S
Method in brief: as §1

[4] = molecular target: Fuc(a1-2)Gal(b1-4)[Fuc(a1-3)]GlcNAc
Method in brief: as §1

[5] = molecular target: Fuc(a1-2)Gal(b1-4)[Fuc(a1-3)]GlcNAc(b1-3)Gal(b1-4)[Fuc(a1-3)]GlcNAc(b1-3)Gal(b1-4)[Fuc(a1-3)]GlcNAc
Method in brief: as §1

[6] = molecular target: Fuc(a1-2)Gal6S(b1-4)Glc6S
Method in brief: as §1

[7] = molecular target: Fuc(a1-2)[GalNAc(a1-3)]Gal(b1-4)Glc
Method in brief: as §1

[8] = molecular target: Fuc(a1-3)[Gal(b1-4)]GlcNAc6S
Method in brief: as §1

[9] = molecular target: Fuc(a1-3)[Gal3S(b1-4)]GlcNAc6S
Method in brief: as §1

Gal(a1-6)Glc = molecular target: Gal(a1-6)Glc
Method in brief: as §1

[10] = molecular target: Gal(b1-4)GlcNAc(b1-3)Gal(b1-4)GlcNAc(b1-3)Gal(b1-4)GlcNAc
Method in brief: as §1

Gal3S(b1-3)GalNAc = molecular target: Gal3S(b1-3)GalNAc
Method in brief: as §1

Gal3S6S(b1-4)GlcNAc6S = molecular target: Gal3S6S(b1-4)GlcNAc6S
Method in brief: as §1

Gal4S6S(b1-4)GlcNAc = molecular target: Gal4S6S(b1-4)GlcNAc
Method in brief: as §1

GalNAc(a1-3)GalNAc = molecular target: GalNAc(a1-3)GalNAc
Method in brief: as §1

GlcA(b1-3)GlcNAc = molecular target: GlcA(b1-3)GlcNAc
Method in brief: as §1

Kdn(a2-3)Gal(b1-3)GlcNAc = molecular target: Kdn(a2-3)Gal(b1-3)GlcNAc
Method in brief: as §1

[11] = molecular target: Man(a1-2)Man(a1-2)Man(a1-3)Man
Method in brief: as §1

[12] = molecular target: Neu5Ac(a2-3)Gal(b1-3)[Fuc(a1-4)]GlcNAc
Method in brief: as §1

Neu5Ac(a2-3)Gal(b1-4)Glc = molecular target: Neu5Ac(a2-3)Gal(b1-4)Glc
Method in brief: as §1

[13] = molecular target: Neu5Ac(a2-3)Gal(b1-4)GlcNAc(b1-2)Man(a1-3)[Neu5Ac(a2-6)Gal(b1-4)GlcNAc(b1-2)Man(a1-6)]Man(b1-4)GlcNAc(b1-4)GlcNAc
Method in brief: as §1

[14] = molecular target: Neu5Ac(a2-3)Gal(b1-4)GlcNAc(b1-3)Gal(b1-3)GlcNAc
Method in brief: as §1

[15] = molecular target: Neu5Ac(a2-3)Gal(b1-4)[Fuc(a1-3)]GlcNAc(b1-3)Gal(b1-4)[Fuc(a1-3)]GlcNAc(b1-3)Gal(b1-4)[Fuc(a1-3)]GlcNAc
Method in brief: as §1

[16] = molecular target: Neu5Ac(a2-6)Gal(b1-4)GlcNAc6S
Method in brief: as §1

Neu5Ac(b2-6)GalNAc = molecular target: Neu5Ac(b2-6)GalNAc
Method in brief: as §1

[17] = molecular target: Neu5Gc(a2-3)Gal(b1-3)[Fuc(a1-4)]GlcNAc
Method in brief: as §1

Neu5Gc(a2-3)Gal(b1-4)Glc = molecular target: Neu5Gc(a2-3)Gal(b1-4)Glc
Method in brief: as §1

B1: CLC (Homo sapiens), Q9UBD9 (protein)
chain: MDLRAGDSWGMLACLCTVLWHLPAVPALNRTGDPGPGPSIQKTYDLTRYLEHQLRSLAGTYLNYLGPPFNEPDFNPPRLGAETLPRATVDLEVWRSLNDKLRLTQNYEAYSHLLCYLRGLNRQAATAELRRSLAHFCTSLQGLLGSIAGVMAALGYPLPQPLPGTEPTWTPGPAHSDFLQKMDDFWLLKELQTWLWRSAKDFNRLKKKMQPPAAAVTLHLGAHGF
[1]
  glycan array binding signal (z-score): -0.218
[2]
  glycan array binding signal (z-score): -0.886
[3]
  glycan array binding signal (z-score): -0.106
[4]
  glycan array binding signal (z-score): -0.557
[5]
  glycan array binding signal (z-score): 0.011
[6]
  glycan array binding signal (z-score): 2.23
[7]
  glycan array binding signal (z-score): 1.52
[8]
  glycan array binding signal (z-score): -0.923
[9]
  glycan array binding signal (z-score): 2.72
Gal(a1-6)Glc
  glycan array binding signal (z-score): -0.312
[10]
  glycan array binding signal (z-score): -0.565
Gal3S(b1-3)GalNAc
  glycan array binding signal (z-score): -0.144
Gal3S6S(b1-4)GlcNAc6S
  glycan array binding signal (z-score): 11.1
Gal4S6S(b1-4)GlcNAc
  glycan array binding signal (z-score): 2.49
GalNAc(a1-3)GalNAc
  glycan array binding signal (z-score): 0.257
GlcA(b1-3)GlcNAc
  glycan array binding signal (z-score): 0.215
Kdn(a2-3)Gal(b1-3)GlcNAc
  glycan array binding signal (z-score): -0.192
[11]
  glycan array binding signal (z-score): 0.263
[12]
  glycan array binding signal (z-score): -0.63
Neu5Ac(a2-3)Gal(b1-4)Glc
  glycan array binding signal (z-score): 0.101
[13]
  glycan array binding signal (z-score): 0.098
[14]
  glycan array binding signal (z-score): 0.852
[15]
  glycan array binding signal (z-score): -0.485
[16]
  glycan array binding signal (z-score): -0.346
Neu5Ac(b2-6)GalNAc
  glycan array binding signal (z-score): -0.297
[17]
  glycan array binding signal (z-score): -0.279
Neu5Gc(a2-3)Gal(b1-4)Glc
  glycan array binding signal (z-score): 2.45

Reference: the supplement of paper PMC8728848
